From the supplement of paper PMC10849652 come the findings set out here.

The full data set covers some 7,900 targets. This sample favours those with a hit. About 0.6% of all pairs of compound and target were hits.

Compound in the test: c1cn2cc(-c3ccc4cn[nH]c4c3)nc(Nc3ccc(N4CCOCC4)cc3)c2n1 [entospletinib]
Kind of test: log2 fold change, soluble protein after heating vs DMSO (PISA); higher = thermal stabilisation; K562 cells, 10 uM, 30 min; active = over 0.2 and 3.5 SD of the protein, either way, in both replicates (recomputed). In a few lines: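 For each measurement, 10 μM compound was applied for 30 min to K562 cells at 2×10^6 cells/mL. Aliquots were heated for 3 min across 48°C-58°C, pooled, and extracted in PBS with 0.5% NP-40 at 4°C; the supernatant after 21,000xg for 90 min was soluble protein. This was quantified by TMTpro 16plex LC-MS/MS with channel sums equalised, and thermal stability was reported relative to control samples from duplicates, on a log2 fold-change scale.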

UniProt P40763, sequence (P40763 whole entry, looked up): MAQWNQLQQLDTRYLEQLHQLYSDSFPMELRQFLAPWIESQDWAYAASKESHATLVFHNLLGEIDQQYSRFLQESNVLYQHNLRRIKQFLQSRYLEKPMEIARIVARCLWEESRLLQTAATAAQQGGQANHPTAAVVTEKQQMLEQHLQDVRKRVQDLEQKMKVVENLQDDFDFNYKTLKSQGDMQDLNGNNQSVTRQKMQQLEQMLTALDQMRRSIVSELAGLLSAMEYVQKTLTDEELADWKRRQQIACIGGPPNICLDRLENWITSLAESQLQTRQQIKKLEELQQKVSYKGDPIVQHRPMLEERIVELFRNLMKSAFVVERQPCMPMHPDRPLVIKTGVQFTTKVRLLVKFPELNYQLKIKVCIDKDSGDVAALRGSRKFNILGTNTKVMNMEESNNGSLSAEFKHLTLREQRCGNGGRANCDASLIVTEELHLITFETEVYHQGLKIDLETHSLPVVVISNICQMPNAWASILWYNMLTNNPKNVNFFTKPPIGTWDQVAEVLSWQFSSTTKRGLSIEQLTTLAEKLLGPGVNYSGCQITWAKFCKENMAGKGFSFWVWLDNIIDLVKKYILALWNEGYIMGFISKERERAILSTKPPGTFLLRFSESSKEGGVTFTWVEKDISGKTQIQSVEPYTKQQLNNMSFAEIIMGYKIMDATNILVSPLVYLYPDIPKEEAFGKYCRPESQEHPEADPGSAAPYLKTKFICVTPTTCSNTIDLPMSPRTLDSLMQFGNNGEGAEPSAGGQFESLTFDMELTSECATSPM
UniProt Q9UHD2, sequence (Q9UHD2 whole entry, looked up): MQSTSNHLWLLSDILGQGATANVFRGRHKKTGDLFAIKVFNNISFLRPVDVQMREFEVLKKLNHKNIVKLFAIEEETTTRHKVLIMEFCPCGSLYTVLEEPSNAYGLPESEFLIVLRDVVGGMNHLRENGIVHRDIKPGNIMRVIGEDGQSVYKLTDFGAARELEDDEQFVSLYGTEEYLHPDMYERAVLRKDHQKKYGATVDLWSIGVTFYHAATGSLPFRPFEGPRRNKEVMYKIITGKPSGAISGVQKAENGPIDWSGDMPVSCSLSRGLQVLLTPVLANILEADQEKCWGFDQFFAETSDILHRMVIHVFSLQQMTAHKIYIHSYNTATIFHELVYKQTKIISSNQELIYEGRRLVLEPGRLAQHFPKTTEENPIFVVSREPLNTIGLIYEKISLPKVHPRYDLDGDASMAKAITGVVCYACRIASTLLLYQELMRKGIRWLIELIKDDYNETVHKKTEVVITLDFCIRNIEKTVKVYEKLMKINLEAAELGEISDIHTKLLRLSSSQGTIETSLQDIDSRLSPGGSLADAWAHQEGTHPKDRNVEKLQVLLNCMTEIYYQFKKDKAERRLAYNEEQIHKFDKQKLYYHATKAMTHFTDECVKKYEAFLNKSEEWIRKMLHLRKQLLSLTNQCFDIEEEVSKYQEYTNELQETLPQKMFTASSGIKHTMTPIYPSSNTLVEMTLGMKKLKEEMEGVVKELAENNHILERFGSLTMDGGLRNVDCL
UniProt O75494, sequence (O75494 whole entry, looked up): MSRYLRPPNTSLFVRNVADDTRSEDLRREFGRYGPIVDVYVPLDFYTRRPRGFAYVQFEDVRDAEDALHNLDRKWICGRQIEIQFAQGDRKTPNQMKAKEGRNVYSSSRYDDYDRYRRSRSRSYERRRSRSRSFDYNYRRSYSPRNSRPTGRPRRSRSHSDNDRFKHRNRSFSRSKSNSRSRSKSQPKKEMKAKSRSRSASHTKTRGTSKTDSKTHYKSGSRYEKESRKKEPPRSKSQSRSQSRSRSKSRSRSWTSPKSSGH
UniProt Q9NVC3, sequence (Q9NVC3 whole entry, looked up): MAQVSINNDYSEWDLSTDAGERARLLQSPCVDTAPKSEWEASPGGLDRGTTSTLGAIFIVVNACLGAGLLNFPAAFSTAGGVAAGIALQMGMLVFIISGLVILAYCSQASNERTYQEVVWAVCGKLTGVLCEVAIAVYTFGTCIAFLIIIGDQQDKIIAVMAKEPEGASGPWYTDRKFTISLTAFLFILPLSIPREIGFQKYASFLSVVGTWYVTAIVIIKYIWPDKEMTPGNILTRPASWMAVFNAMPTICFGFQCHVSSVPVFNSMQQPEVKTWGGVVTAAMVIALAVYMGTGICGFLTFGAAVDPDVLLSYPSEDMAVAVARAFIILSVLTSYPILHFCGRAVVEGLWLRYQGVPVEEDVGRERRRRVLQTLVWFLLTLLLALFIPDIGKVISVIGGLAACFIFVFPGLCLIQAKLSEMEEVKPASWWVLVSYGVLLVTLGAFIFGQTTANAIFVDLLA
UniProt Q8IY18, sequence (Q8IY18 whole entry, looked up): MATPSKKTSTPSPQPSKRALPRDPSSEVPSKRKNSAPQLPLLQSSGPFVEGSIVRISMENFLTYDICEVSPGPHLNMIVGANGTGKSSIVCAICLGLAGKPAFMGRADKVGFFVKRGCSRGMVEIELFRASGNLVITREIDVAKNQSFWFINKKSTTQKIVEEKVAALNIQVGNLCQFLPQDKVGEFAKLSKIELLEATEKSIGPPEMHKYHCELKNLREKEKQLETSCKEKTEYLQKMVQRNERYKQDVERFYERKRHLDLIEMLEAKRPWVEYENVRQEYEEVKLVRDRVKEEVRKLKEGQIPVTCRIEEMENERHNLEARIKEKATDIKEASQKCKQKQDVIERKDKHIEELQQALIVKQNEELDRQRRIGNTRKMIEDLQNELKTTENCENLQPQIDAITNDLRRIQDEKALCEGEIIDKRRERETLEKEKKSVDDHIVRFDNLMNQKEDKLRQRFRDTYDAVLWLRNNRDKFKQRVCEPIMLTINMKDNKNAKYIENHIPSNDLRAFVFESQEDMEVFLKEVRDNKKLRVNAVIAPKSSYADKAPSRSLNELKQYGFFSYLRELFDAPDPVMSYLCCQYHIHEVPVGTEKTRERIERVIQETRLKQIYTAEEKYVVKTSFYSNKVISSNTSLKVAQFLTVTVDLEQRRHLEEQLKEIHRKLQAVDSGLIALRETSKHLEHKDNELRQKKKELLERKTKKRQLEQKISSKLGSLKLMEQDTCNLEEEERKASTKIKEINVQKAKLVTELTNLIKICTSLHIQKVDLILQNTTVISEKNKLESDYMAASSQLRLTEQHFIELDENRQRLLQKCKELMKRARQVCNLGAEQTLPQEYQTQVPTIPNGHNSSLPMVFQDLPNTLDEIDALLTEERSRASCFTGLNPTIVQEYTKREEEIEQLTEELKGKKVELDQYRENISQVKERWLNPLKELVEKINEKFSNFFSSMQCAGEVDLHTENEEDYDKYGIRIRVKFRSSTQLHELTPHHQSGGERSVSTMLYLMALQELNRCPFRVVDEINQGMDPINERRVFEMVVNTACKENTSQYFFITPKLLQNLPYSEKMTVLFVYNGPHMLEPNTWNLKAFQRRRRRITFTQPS
UniProt P78382, sequence (P78382 whole entry, looked up): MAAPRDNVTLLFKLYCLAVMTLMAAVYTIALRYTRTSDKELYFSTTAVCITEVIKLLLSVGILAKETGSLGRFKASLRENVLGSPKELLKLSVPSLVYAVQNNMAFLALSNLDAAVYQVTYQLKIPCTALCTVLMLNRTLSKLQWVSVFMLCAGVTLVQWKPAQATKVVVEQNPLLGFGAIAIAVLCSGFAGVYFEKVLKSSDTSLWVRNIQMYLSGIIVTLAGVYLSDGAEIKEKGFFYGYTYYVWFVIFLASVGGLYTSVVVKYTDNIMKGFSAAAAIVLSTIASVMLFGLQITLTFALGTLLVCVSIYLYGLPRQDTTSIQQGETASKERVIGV
UniProt Q13596, sequence (Q13596 whole entry, looked up): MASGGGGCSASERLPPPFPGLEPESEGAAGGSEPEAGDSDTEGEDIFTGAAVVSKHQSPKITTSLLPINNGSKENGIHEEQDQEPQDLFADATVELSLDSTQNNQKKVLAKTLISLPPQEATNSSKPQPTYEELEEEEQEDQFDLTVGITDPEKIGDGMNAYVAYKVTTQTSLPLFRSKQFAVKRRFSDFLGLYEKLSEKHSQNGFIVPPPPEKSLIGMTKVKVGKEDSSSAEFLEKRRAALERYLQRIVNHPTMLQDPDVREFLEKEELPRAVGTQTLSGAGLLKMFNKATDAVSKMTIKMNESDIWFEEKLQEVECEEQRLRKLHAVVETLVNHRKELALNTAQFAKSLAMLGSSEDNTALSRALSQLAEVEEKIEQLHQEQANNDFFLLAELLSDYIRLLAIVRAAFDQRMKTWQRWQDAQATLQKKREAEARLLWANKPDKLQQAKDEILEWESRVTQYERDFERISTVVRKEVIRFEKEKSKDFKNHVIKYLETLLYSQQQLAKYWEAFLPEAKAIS
UniProt P56962, sequence (P56962 whole entry, looked up): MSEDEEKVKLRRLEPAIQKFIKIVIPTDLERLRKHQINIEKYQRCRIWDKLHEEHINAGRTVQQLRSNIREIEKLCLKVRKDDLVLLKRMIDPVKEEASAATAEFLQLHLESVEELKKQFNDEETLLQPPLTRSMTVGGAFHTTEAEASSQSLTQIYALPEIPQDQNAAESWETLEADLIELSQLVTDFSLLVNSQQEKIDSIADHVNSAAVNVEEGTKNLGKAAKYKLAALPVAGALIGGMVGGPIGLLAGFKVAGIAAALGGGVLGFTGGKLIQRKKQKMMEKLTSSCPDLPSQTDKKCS
UniProt P08579, sequence (P08579 whole entry, looked up): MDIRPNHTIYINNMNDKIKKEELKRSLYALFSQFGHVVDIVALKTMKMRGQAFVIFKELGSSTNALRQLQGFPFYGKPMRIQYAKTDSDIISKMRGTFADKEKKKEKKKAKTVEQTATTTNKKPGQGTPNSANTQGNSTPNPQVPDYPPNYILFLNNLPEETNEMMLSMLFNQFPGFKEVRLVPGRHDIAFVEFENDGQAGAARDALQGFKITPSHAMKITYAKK
UniProt P63165, sequence (P63165 whole entry, looked up): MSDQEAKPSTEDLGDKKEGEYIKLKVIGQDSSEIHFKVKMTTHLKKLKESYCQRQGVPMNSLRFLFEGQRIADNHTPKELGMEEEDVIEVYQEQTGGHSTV
UniProt P62318, sequence (P62318 whole entry, looked up): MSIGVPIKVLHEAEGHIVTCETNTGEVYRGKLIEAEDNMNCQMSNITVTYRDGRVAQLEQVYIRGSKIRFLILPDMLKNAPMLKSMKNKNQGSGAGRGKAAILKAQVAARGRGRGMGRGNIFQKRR

SRC isoform 2 (UniProt P12931): the log2 fold change was 0.02 (inactive). The figure for TK1 (UniProt P04183) is -0.012 (inactive). As to SLC35A1 (UniProt P78382), the log2 fold change was -0.142 (inactive).

SUMO1 (UniProt P63165): the log2 fold change was 0.038 (inactive). SLIRP (UniProt Q9GZT3): the log2 fold change is 0.134 (inactive). For the target STAT3 (UniProt P40763), the log2 fold change is 0.026 (inactive). With SNRPD3 (UniProt P62318), the log2 fold change is 0.01 (inactive). In the case of SRSF10 (UniProt O75494), the log2 fold change is 0.235 (inactive).

Consider SNRPB2 (UniProt P08579), for which the log2 fold change is -0.026 (inactive). For STX17 (UniProt P56962), the log2 fold change is -0.071 (inactive). The figure for TAOK1 (UniProt Q7L7X3) is -0.009 (inactive). Regarding SPAG9 isoform 4 (UniProt O60271), the log2 fold change is 0.003 (inactive).

Consider SMC5 (UniProt Q8IY18), for which the log2 fold change is 0.016 (inactive). In the case of SLC4A2 (UniProt P04920), the log2 fold change was 0.028 (inactive). Regarding STK38 (UniProt Q15208), the log2 fold change was -0.033 (inactive). On to SYNE2 isoform 2 (UniProt Q8WXH0), for which the log2 fold change was -0.069 (inactive). Take SLC35F6 (UniProt Q8N357): the log2 fold change is -0.011 (inactive). Regarding SNX1 (UniProt Q13596), the log2 fold change is -0.002 (inactive). For the target SLC46A1 (UniProt Q96NT5), the log2 fold change is 0.078 (inactive).

As to SPG11 (UniProt Q96JI7), the log2 fold change is 0.185 (inactive). The figure for TAMM41 isoform 3 (UniProt Q96BW9) is -0.039 (inactive); for SLC38A7 (UniProt Q9NVC3) it is 0.004 (inactive); for TBK1 (UniProt Q9UHD2) it is 0.108 (inactive).
